Reference: the supplement of paper PMC4709259
Where a name gives a salt, the structure may show the parent alone. ± gives the standard deviation.

What was measured:
Jurkat [1] = assay: mean cell size (FSC-A) relative to DMSO control (fraction of control); higher = larger cells; conditions: 48 h
Summary of the method: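 Jurkat cells at 600 cells/µl were incubated for 1 h and then treated for 48h with the Enzo Screen-Well FDA Approved Drug Library v2.0 at 25µM, with DMSO at 0.9% (v/v) final. Compounds that reduced counts below 20% of controls were retested in 10-fold dilutions down to 25nM. Cell count and mean cell size, taken as forward scatter area, were measured by flow cytometry relative to solvent-only controls. Each plate carried 6-12 controls, and values are means of 3 biological replicates.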

Jurkat [2] = assay: cell count relative to DMSO control (fraction of control); higher = more cells (less growth inhibition); conditions: 48 h

SMILES	mean cell size (Jurkat [1])	cell count (Jurkat [2])
CC[C@@H]1/C=C(\C)C[C@H](C)C[C@H](OC)[C@H]2O[C@@](O)(C(=O)C(=O)N3CCCC[C@H]3C(=O)O[C@H](/C(C)=C/[C@@H]3CC[C@H](Cl)[C@H](OC)C3)[C@H](C)[C@@H](O)CC1=O)[C@H](C)C[C@@H]2OC [Pimecrolimus] (concentration: 25 µM)	0.822 ± 0.021	0.692 ± 0.099
CCC1=C[C@@H]2CN(C1)Cc1c([nH]c3ccccc13)[C@@](C(=O)OC)(c1cc3c(cc1OC)N(C)[C@H]1[C@@](O)(C(=O)OC)[C@H](OC(C)=O)[C@]4(CC)C=CCN5CC[C@]31[C@@H]54)C2 [Vinorelbine] (concentration: 250 nM)	0.941 ± 0.031	0.559 ± 0.048
C#C[C@]1(O)CC[C@H]2[C@@H]3CCc4cc(O)ccc4[C@H]3CC[C@@]21C [Ethinyl Estradiol] (concentration: 25 µM)	1.22 ± 0.075	0.263 ± 0.035
Nc1ncnc2c1ncn2[C@@H]1O[C@H](CO)[C@@H](O)[C@H]1O [Adenosine] (concentration: 25 µM)	1 ± 0.041	0.73 ± 0.082
CN1C(=O)CC(C)(c2ccccc2)C1=O (stereo not drawn) [Methsuximide] (concentration: 25 µM)	1.03 ± 0.03	0.752 ± 0.068
O=P(O)(O)C(O)(Cc1cccnc1)P(=O)(O)O [Risredonic Acid] (concentration: 25 µM)	0.964 ± 0.048	0.428 ± 0.091
CC(=O)OCC(CCn1cnc2cnc(N)nc21)COC(C)=O [Famciclovir] (concentration: 25 µM)	0.925 ± 0.053	0.465 ± 0.18
CN(C)CCc1c[nH]c2ccc(CS(=O)(=O)N3CCCC3)cc12 [Almotriptan] (concentration: 25 µM)	0.95 ± 0.053	0.62 ± 0.18
COC(c1ccccc1)(c1ccccc1)[C@H](Oc1nc(C)cc(C)n1)C(=O)O [Ambrisentan] (concentration: 25 µM)	0.975 ± 0.043	0.757 ± 0.088
CC1(C)O[C@@H]2C[C@H]3[C@@H]4C[C@H](F)C5=CC(=O)C=C[C@]5(C)[C@H]4[C@@H](O)C[C@]3(C)[C@]2(C(=O)CO)O1 [Flunisolide] (concentration: 2.5 µM)	0.996 ± 0.021	0.893 ± 0.11
OCCN1C[C@H](O)[C@@H](O)[C@H](O)[C@H]1CO [Miglitol] (concentration: 25 µM)	0.994 ± 0.04	0.767 ± 0.14
COc1ccc(C[C@@H]2c3cc(OC)c(OC)cc3CC[N@+]2(C)CCC(=O)OCCCCCOC(=O)CC[N@@+]2(C)CCc3cc(OC)c(OC)cc3[C@H]2Cc2ccc(OC)c(OC)c2)cc1OC [Cisatracurium Besylate] (concentration: 25 µM)	1.004 ± 0.009	0.624 ± 0.064
CCC1=C(C)CN(C(=O)NCCc2ccc(S(=O)(=O)NC(=O)N[C@H]3CC[C@H](C)CC3)cc2)C1=O [Glimepiride] (concentration: 25 µM)	0.94 ± 0.02	0.859 ± 0.076
Nc1ccc(S(N)(=O)=O)cc1 [Sulfanilamide] (concentration: 25 µM)	0.925 ± 0.018	0.546 ± 0.18
N=c1nc(N2CCCCC2)cc(N)n1O [Minoxidil] (concentration: 25 µM)	1 ± 0.024	0.703 ± 0.083
Nc1nc(F)nc2c1ncn2[C@@H]1O[C@H](COP(=O)(O)O)[C@@H](O)[C@@H]1O [Fludarabine Phosphate] (concentration: 2.5 µM)	1.327 ± 0.0094	0.378 ± 0.024
Cc1ccc(O)c([C@H](CCN(C(C)C)C(C)C)c2ccccc2)c1 [Tolterodine Tartrate] (concentration: 25 µM)	0.935 ± 0.022	1.14 ± 0.059
O=C(O)CCNC(=O)c1ccc(/N=N/c2ccc(O)c(C(=O)O)c2)cc1 [Balsalazide] (concentration: 25 µM)	0.964 ± 0.013	0.669 ± 0.047
C=CC[N+]1([C@H]2C[C@H]3[C@@H]4CC[C@H]5C[C@H](O)[C@@H](N6CCOCC6)C[C@]5(C)[C@H]4CC[C@]3(C)[C@H]2OC(C)=O)CCCC1 [Rocuronium Bromide] (concentration: 25 µM)	0.952 ± 0.043	0.337 ± 0.086
